Test results taken from PubChem BioAssay (NCI).
Compounds without any hit were thinned out: in the full panel of roughly 83,000, 20% have a hit.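 Percent growth is the endpoint: 0 to 100 indicates growth inhibition (40 means 60% inhibition), 0 means no net growth, and negative values indicate cell death.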 Activity calls are given as the source filed them. How the source made its calls: active means growth percent below 10; inactive means the rest.

What was measured:
Experiment in all cases: NCI-60 one-dose screen, 48 h (100 = growth as untreated, 0 = no growth, -100 = all killed)
Details in all cases: 10 µM unless noted
HCT-15 colon = system: HCT-15 colon
HT29 colon = system: HT29 colon
SNB-75 CNS = system: SNB-75 CNS
SNB-19 CNS = system: SNB-19 CNS
U251 CNS = system: U251 CNS
PC-3 prostate = system: PC-3 prostate
SK-MEL-5 melanoma = system: SK-MEL-5 melanoma
UACC-62 melanoma = system: UACC-62 melanoma
LOX IMVI melanoma = system: LOX IMVI melanoma
SK-MEL-28 melanoma = system: SK-MEL-28 melanoma
SK-MEL-2 melanoma = system: SK-MEL-2 melanoma
EKVX NSCLC = system: EKVX NSCLC
SN12C renal = system: SN12C renal
UO-31 renal = system: UO-31 renal
TK-10 renal = system: TK-10 renal
ACHN renal = system: ACHN renal
CAKI-1 renal = system: CAKI-1 renal
CCRF-CEM leukemia = system: CCRF-CEM leukemia
MOLT-4 leukemia = system: MOLT-4 leukemia

Measured: growth

COc1cc(/C=C\C(=O)O)ccc1OCc1ccccc1
inactive: HCT-15 colon 107% | HT29 colon 105% | SNB-75 CNS 103% | SNB-19 CNS 99.2% | U251 CNS 84.9% | PC-3 prostate 92.8% | SK-MEL-5 melanoma 94.2% | UACC-62 melanoma 93.2% | LOX IMVI melanoma 95.7% | SK-MEL-28 melanoma 110% | SK-MEL-2 melanoma 93.5% | EKVX NSCLC 115% | SN12C renal 95% | UO-31 renal 81.4% | TK-10 renal 101% | ACHN renal 102% | CAKI-1 renal 99.4% | CCRF-CEM leukemia 98.3% | MOLT-4 leukemia 96.3%

CC1=C(C(=O)/C=C/c2c[nH]c3ccccc23)C(c2ccccc2)NC(=S)N1 (stereo unspecified)
inactive: HCT-15 colon 101% | HT29 colon 106% | SNB-75 CNS 65.5% | SNB-19 CNS 91.7% | U251 CNS 101% | PC-3 prostate 95.1% | SK-MEL-5 melanoma 98.3% | UACC-62 melanoma 83.6% | LOX IMVI melanoma 94.3% | SK-MEL-28 melanoma 104% | SK-MEL-2 melanoma 99.2% | EKVX NSCLC 85.1% | SN12C renal 91.6% | UO-31 renal 63.9% | TK-10 renal 135% | ACHN renal 93.5% | CAKI-1 renal 77.8% | CCRF-CEM leukemia 103% | MOLT-4 leukemia 101%

O=C(c1nnc(Nc2ccccc2Br)o1)c1c[nH]c2ccccc12
inactive: HCT-15 colon 80.1% | HT29 colon 100% | SNB-75 CNS 89.2% | SNB-19 CNS 96.8% | U251 CNS 96.9% | PC-3 prostate 87.6% | SK-MEL-5 melanoma 89.5% | UACC-62 melanoma 83% | LOX IMVI melanoma 96% | SK-MEL-28 melanoma 104% | SK-MEL-2 melanoma 110% | EKVX NSCLC 104% | SN12C renal 93.4% | UO-31 renal 87% | TK-10 renal 112% | ACHN renal 90.8% | CAKI-1 renal 87.4% | CCRF-CEM leukemia 97.5% | MOLT-4 leukemia 106%

CC(C)(C)c1ccc(NS(=O)(=O)c2ccc3nc(NC(=O)c4cnccn4)[nH]c3c2)cc1
inactive: HCT-15 colon 28.6% | HT29 colon 11% | SNB-19 CNS 40% | U251 CNS 35.3% | PC-3 prostate 28.3% | SK-MEL-5 melanoma 13.4% | UACC-62 melanoma 40.4% | LOX IMVI melanoma 40.4% | SK-MEL-28 melanoma 45.8% | SK-MEL-2 melanoma 45.3% | EKVX NSCLC 58.6% | SN12C renal 44.3% | UO-31 renal 36.1% | TK-10 renal 57.4% | ACHN renal 39.6% | CAKI-1 renal 21.7% | MOLT-4 leukemia 27.7%
active: SNB-75 CNS -30.3% | CCRF-CEM leukemia 7.84%
